The source made the active and inactive calls.
Legend:
[1] = test system: PRMT1 (protein arginine N-methyltransferase 1); test: small molecules binding arginine methyltransferase PRMT1 – biochemical, small-molecule microarray, 635 nm fluorescence, primary screen (AID 1088); conditions: higher = more signal;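 note: binding of Prmt1 protein to compounds spotted on small-molecule microarray slides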
[2] = growth effects on S. cerevisiae YJM789 – YJM789 clinical isolate, OD600, 24 h, basal, primary screen (AID 1089); conditions: higher = more signal, called active from +8 up or from −8 down;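 note: growth of clinical yeast isolate S. cerevisiae YJM 789 seeded 1000 cells per well; test concentration not given here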
[3] = S. pombe growth modifiers, basal conditions – strain 972, OD600, 24 h, no modulator, primary screen (AID 1090);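 note: basal condition with compound alone and no growth modifier present; test concentration not given here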; conditions: S. pombe 972 growth, higher = more signal, called active from +8 up or from −8 down
[4] = budding yeast growth modifiers under rapamycin – strain BY4716, OD600, 96 h, primary screen (AID 1091); note: test concentration not given here; conditions: S. cerevisiae BY4716 + rapamycin, higher = more signal, called active from +8 up or from −8 down
[5] = biological target: Torsin-1A-interacting protein 2 (Homo sapiens) (UniProt Q8NFQ8); test: small molecules binding lysate-expressed LULL1 – cell lysate, human LULL1 lysate, 635/667 nm fluorescence, primary screen (AID 1092); conditions: small-molecule microarray, hLULL1 lysate binding, 635 nm fluorescence; higher = more signal;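 note: probe is lysate of COS7 cells overexpressing human LULL1; score merges per-feature 667 nm fluorescence with signal-to-noise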
Torsin-1A-interacting protein 2 (Homo sapiens), sequence (Q8NFQ8 whole entry, looked up): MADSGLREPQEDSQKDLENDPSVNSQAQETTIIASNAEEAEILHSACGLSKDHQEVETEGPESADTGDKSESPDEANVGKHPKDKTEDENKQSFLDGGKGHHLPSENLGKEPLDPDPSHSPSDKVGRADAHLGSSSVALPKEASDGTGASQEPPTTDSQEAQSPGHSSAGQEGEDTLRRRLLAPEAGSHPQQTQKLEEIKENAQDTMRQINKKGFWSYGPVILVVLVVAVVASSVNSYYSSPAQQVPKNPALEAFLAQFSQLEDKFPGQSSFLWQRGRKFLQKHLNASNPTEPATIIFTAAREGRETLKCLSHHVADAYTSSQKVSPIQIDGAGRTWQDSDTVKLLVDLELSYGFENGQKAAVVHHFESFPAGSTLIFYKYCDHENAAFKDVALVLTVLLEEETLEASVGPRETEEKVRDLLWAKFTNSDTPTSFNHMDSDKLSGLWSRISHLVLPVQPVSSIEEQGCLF

[6] = optical density change of DRC41 E. coli – strain DRC41, OD650, 24 h, E. coli filamentation project, primary screen (AID 1093);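 note: MC1000 strain lacking acrAB efflux and sulA so SOS filamentation is blocked; test concentration not given here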; conditions: E. coli DRC41 growth, higher = more signal, called active from +8 up or from −8 down
[7] = probe aLefty2 binding to arrayed compounds – biochemical, biotinylated probe, 635/667 nm fluorescence, primary screen (AID 1094); conditions: small-molecule microarray, higher = more signal;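 note: score merges spot fluorescence near 667 nm with spot signal-to-noise ratio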
[8] = test system: Noggin (protein binding on small-molecule microarray); test: small molecules binding Noggin protein – biochemical, 635/667 nm fluorescence, primary screen (AID 1095); conditions: 635 nm fluorescence, higher = more signal;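 note: score merges 667 nm feature fluorescence with signal to noise over triplicate slides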
[9] = biological target: Neurogenic locus notch homolog protein 3 (Homo sapiens) (UniProt Q9UM47); test: small molecules binding NOTCH3 protein – biochemical, 635/667 nm fluorescence, primary screen (AID 1096); conditions: small-molecule microarray, 635 nm fluorescence, higher = more signal
Neurogenic locus notch homolog protein 3 (Homo sapiens), sequence (Q9UM47 whole entry, looked up): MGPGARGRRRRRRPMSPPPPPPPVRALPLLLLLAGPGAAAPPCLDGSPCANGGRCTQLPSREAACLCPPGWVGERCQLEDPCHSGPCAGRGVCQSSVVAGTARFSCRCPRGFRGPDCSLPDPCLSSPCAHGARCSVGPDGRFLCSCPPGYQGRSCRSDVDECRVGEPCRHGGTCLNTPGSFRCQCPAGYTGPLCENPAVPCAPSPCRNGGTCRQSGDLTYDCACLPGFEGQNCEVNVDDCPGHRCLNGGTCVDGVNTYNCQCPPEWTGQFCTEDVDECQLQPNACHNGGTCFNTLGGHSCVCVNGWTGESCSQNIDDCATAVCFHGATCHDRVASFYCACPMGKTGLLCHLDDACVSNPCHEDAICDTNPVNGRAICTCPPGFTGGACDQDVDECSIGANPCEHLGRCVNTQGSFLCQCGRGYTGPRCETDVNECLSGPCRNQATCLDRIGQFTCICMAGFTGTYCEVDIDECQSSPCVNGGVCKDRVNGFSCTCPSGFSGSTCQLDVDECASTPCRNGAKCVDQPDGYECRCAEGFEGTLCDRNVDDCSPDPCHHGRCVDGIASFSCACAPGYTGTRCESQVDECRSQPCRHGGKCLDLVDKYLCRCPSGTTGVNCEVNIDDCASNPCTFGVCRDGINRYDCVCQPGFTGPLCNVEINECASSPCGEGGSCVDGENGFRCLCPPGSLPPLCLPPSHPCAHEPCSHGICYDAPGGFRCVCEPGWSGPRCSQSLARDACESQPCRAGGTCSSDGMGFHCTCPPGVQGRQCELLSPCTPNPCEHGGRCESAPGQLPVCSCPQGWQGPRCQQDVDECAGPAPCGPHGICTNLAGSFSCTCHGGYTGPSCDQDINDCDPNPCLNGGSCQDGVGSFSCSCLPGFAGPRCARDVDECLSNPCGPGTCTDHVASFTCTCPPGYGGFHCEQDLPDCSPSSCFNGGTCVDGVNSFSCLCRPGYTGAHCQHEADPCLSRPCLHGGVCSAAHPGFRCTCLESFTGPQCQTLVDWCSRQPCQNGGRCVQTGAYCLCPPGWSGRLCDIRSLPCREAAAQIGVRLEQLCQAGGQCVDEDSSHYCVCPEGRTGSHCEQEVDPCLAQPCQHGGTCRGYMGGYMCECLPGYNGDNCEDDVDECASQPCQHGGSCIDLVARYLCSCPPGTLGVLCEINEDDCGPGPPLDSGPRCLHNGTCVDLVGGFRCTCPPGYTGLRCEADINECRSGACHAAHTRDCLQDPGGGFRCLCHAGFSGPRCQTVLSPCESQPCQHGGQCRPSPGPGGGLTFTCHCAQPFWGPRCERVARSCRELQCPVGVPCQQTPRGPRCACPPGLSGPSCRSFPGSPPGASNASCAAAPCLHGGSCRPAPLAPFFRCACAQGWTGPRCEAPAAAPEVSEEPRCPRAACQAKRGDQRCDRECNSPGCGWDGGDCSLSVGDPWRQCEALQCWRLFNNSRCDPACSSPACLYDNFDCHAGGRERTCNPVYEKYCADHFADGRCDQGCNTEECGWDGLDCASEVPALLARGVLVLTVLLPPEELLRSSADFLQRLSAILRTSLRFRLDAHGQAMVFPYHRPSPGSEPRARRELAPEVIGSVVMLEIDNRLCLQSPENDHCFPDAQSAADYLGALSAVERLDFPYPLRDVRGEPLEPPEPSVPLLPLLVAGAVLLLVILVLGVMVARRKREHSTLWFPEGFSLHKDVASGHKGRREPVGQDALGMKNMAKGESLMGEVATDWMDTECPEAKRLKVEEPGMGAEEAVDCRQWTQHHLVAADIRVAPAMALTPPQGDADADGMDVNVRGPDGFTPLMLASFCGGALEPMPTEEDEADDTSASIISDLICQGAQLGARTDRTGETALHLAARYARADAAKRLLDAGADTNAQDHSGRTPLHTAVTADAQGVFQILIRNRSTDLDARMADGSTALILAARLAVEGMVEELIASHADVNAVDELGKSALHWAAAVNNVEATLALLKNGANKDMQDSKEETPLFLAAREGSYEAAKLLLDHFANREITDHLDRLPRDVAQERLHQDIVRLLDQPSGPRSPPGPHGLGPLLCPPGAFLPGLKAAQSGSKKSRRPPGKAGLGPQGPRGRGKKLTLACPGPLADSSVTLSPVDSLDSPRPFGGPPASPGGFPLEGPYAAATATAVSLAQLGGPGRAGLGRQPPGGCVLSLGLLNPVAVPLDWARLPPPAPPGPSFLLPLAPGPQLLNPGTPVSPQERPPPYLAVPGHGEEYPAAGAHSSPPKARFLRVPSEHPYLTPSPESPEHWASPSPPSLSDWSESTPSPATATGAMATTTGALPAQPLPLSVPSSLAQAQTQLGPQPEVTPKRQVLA

[10] = probe aEGFR binding to arrayed compounds – biochemical, biotinylated probe, 635/667 nm fluorescence, primary screen (AID 1097); conditions: small-molecule microarray, higher = more signal;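 note: probe is a biotinylated anti-EGFR antibody binding compounds printed on slides; score combines fluorescence near 667 nm and signal to noise of each spot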

| Structure (SMILES) | composite z-score [1] | z-score [2] | z-score [3] | z-score [4] | composite z-score [5] | z-score [6] | composite z-score [7] | composite z-score [8] | composite z-score [9] | composite z-score [10] |
| --- | --- | --- | --- | --- | --- | --- | --- | --- | --- | --- |
| CCCCCN1CC=CC23O[C@@H]4C=CCCOC(=O)C4[C@H]2C(=O)N(CCCCCCO)[C@@H]3C1=O (stereo not given in full) | 0.812 | -0.0966 (inactive) | -0.0045 (inactive) | -0.0168 (inactive) | 3.49 | 0.313 (inactive) | -0.423 | -0.362 | -0.135 | -0.282 |
| CCCC[C@@H](O)C1=C(COc2ccccc2)C[C@H]2C(=O)N(Cc3ccccc3)C(=O)[C@H]2[C@H]1CO | 0.287 | 0.298 (inactive) | -0.336 (inactive) | 0.361 (inactive) | 0.492 | 0.672 (inactive) | -0.0907 | 0.517 | 0.323 | -0.0828 |
| CO[C@H]1O[C@H](CO)[C@@H](OC(=O)Nc2ccc3c(c2)OCO3)[C@H](OC(=O)Nc2ccc3c(c2)OCO3)[C@@H]1OC(=O)Nc1ccc2c(c1)OCO2 | 1.54 | 1.15 (inactive) | 1.37 (inactive) | 5.69 (inactive) | 3.44 | 0.508 (inactive) | 0.0909 | 0.643 | 1.03 | -0.039 |
| CCCCN1CC=CC23O[C@@H]4/C=C\CCC(C)OC(=O)C4[C@H]2C(=O)N(CCCO)[C@@H]3C1=O (stereo not given in full) | -0.298 | 0.757 (inactive) | 0.772 (inactive) | 0.528 (inactive) | 0.879 | 0.755 (inactive) | -0.186 | -0.908 | -0.166 | -0.217 |
| CC1=C2[C@@H](CCc3ccccc3)OB(O)C[C@@H]2[C@@H]2C(=O)N(C)C(=O)[C@@H]2C1 | 0.618 | -0.229 (inactive) | -1.2 (inactive) | -1.24 (inactive) | 0.299 | -0.253 (inactive) | -0.197 | 0.446 | 0.279 | -0.0238 |
| [N-]=[N+]=Nc1ccccc1C[C@]1(C(=O)O)COC(c2ccc(OCCCO)cc2)=N1 | -0.767 | -0.458 (inactive) | -0.88 (inactive) | 0.559 (inactive) | 1.66 | -0.408 (inactive) | -0.195 | -0.476 | -0.609 | -0.0079 |
| CC(C)C(O)C1C=CC2C(=O)N(c3ccccc3)C(=O)C2N1Nc1ccccc1 (stereo not given) | 1.34 | 0.0864 (inactive) | -2.24 (inactive) | 0.108 (inactive) | 3.42 | -0.304 (inactive) | 0.0436 | 0.948 | 1.07 | -0.0023 |
| O=C1OCCC=C[C@H]2OC34C=CCN(Cn5nnc6ccccc65)C(=O)[C@H]3N(CCCO)C(=O)[C@@H]4C12 (stereo not given in full) | -1.72 | 0.0799 (inactive) | -0.973 (inactive) | -0.342 (inactive) | -1.7 | 1.81 (inactive) | -0.209 | -0.677 | -0.99 | -0.264 |
| COC(=O)C1(CC(C)C)C=C2C(=C(c3ccccc3)C(=O)C2C)CN1 (stereo not given) | -0.291 | -0.201 (inactive) | 0.424 (inactive) | 1.71 (inactive) | 2.16 | -0.326 (inactive) | 1.1 | -1.13 | 0.141 | 0.917 |
| CCOC(=O)C[C@H]1[C@H](OC(=O)c2ccc(C(=O)c3ccccc3)cc2)[C@@H](NC(=O)C2CCCCC2)c2cc(OCCCO)ccc2N1C(=O)c1ccc2ccccc2n1 | 1.34 | -0.882 (inactive) | 0.708 (inactive) | 0.276 (inactive) | 2.01 | 1.25 (inactive) | -0.02 | 0.887 | 1.13 | 0.0213 |
| C=C(/C(=C/C[C@H](OC(C)=O)c1ccc(CO)o1)c1cnc2ccccc2c1)C(C)C | 1.54 | -0.816 (inactive) | -1.13 (inactive) | 0.171 (inactive) | 2.64 | 0.243 (inactive) | -0.044 | 1.6 | 1.02 | -0.0172 |
| CC(C)N1C(=O)C[C@@](C(=O)NC2CC2)(c2ccc([N+](=O)[O-])cc2)[C@H]1c1ccc(CO)cc1 | 0.978 | -0.195 (inactive) | -1.08 (inactive) | 0.601 (inactive) | 3.25 | 0.718 (inactive) | 0.0702 | -1.15 | -0.46 | -0.281 |
| CCOC(=O)C[C@H]1[C@H](OC(=O)c2ccc(C(=O)c3ccccc3)cc2)[C@@H](NC(=O)c2ccc3ccccc3n2)c2cc(OCCCO)ccc2N1C(=O)Cc1ccc(OC)cc1 | 0.517 | 1 (inactive) | 1.04 (inactive) | 0.949 (inactive) | 1.36 | -0.57 (inactive) | -0.157 | 0.842 | 0.312 | -0.206 |
| CCOC(=O)C[C@H]1[C@H](OC(=O)c2cc3ccccc3oc2=O)[C@@H](NC(=O)c2ccc3ccccc3n2)c2cc(OCCCO)ccc2N1C(=O)Cc1ccc(OC)cc1 | 1.45 | -0.136 (inactive) | -0.163 (inactive) | -0.617 (inactive) | 1.33 | 0.397 (inactive) | -0.0391 | 0.638 | 1.16 | 0.104 |
| CC(=O)NCCCC[C@@H]1NC(=O)[C@@H]2C[C@H](C(=O)NCCCCCN)[C@H](c3cccc(OCCO)c3)N2C1=O | 0.872 | -3.85 (inactive) | -0.31 (inactive) | -0.858 (inactive) | 1.66 | 1.36 (inactive) | 0.534 | 1.42 | 1.09 | 0.101 |
